The values that follow come from PubChem BioAssay (Tox21).

Records with an inconclusive call do not appear. Calls of active or inactive are those of the source. Calls follow the shape of the dose curve; as a rule, active = well fitted cell-killing curve with a large enough effect in the repeat runs; inconclusive = weak or mixed curves; inactive = no such curve, though single readings can be large or run the other way.
% is scaled to controls: 0 for no effect and ±100 for the full control effect; potency is read from the fitted curve at half-maximal effect.

This assay can be described thus: qHTS assay for identifying genotoxic compounds that show differential cytotoxicity against isogenic chicken DT40 cell lines with known DNA damage response pathways - Rad54/Ku70 mutant cell line (AID 743015). Also: nearly all actives have a fitted effect of over 60% in size. The note with it: DT40 Rad54/Ku70 mutant viability, CellTiter-Glo, 40 h; series mostly up to 66.8 µM; activity change, negative = cytotoxicity: at the top concentration. The text has this:
National Center for Advancing Translational Sciences [NCATS]
NIH Chemical Genomics Center [NCGC]
U.S. Environmental Protection Agency [EPA]
National Institutes of Environmental Health Sciences [NIEHS]
National Toxicology Program [NTP]
U.S. Food and Drug Administration [FDA]
DNA repair pathways play a critical role in cellular homeostasis by repairing DNA damage induced by endogenous processes and xenobiotics. Isogenic chicken DT40 cell lines deficient in different DNA repair pathways can be used to identify genotoxic compounds and aid in characterizing the nature of the DNA damage induced. Two DNA repair-deficient cell lines with disrupted genes, Rad54/Ku70 or Rev3, were used to screen the Tox21 10K compound library. Possible genotoxicity was based on the presence of a significant increase in cytotoxicity in one or more of the DNA repair-deficient cell lines compared to that observed in the parental DNA repair-proficient cell line. CellTiter Glo viability assay (Promega, Madison, WI) was used to measure cell viability in these cells after compound treatment. This assay includes the data from the Rad54/Ku70 mutant cell line.
Tox21 Assay Protocol Summary:
300 DT40 mutant cells in 5 uL/well were dispensed into white, solid-bottom 1536-well plates using a Multidrop Combi (ThermoFisher Scientific, Waltham, MA) dispenser. After the assay plates were incubated at 37 C/5% CO2 for approximately 0.5 hour, 23 nL of compounds dissolved in DMSO, positive controls or DMSO only was transferred into the assay plate by a pintool work station (Kalypsys, San Diego, CA). The assay plates were incubated at 37 C/5% CO2 for 40 hours. After 5 uL per well of CellTiter-Glo reagent was added into each well of the assay plates, the plates were incubated for 30 min at room temperature and the luminescence intensity of the plates was measured using a ViewLux (PerkinElmer, Shelton, CT) plate reader.
`O=[N+]([O-])c1ccc(NCCO)c(OCCO)c1`: the “activity change, negative = cytotoxicity” value was -2.13% (inactive).

Consider `CC(C)=CCC/C(C)=C/CC/C(C)=C/CO`, for which the Potency was 30.6 µM (active).

In the case of `Nc1cccc(S(=O)(=O)c2cccc(N)c2)c1`, the Potency was 61.1 µM (active).

Regarding `CCCCC`, the Potency entry was “inactive”.

Consider `CN(C)CCN(Cc1ccccc1)c1ccccn1`, for which the “activity change, negative = cytotoxicity” value was -15.4% (inactive).

As for `CCOC(=O)c1cccnc1`, the “activity change, negative = cytotoxicity” value is 6.42% (inactive).

With `CC1CCC(=O)C1=O` (stereo not given), the “activity change, negative = cytotoxicity” value is -4.59% [at 95.1 µM] (inactive).

`CCOC(=O)COC(=O)c1cc(Oc2ccc(C(F)(F)F)cc2Cl)ccc1[N+](=O)[O-]`: the Potency was 19.3 µM (active).

Consider `COc1cc2nc(N(C)CCCNC(=O)C3CCCO3)nc(N)c2cc1OC` (stereo not given), for which the “activity change, negative = cytotoxicity” value was 4.44% [at 30.7 µM] (inactive).

As to `CC(C)CC(=O)C1C(=O)c2ccccc2C1=O`, the “activity change, negative = cytotoxicity” value was 1.15% (inactive).

Turning to `CN(Cc1ccc(C(C)(C)C)cc1)Cc1cccc2ccccc12`, the “activity change, negative = cytotoxicity” value is -2.04% (inactive).

For the compound `CC(COCCO)OCCO` (stereo not given), the “activity change, negative = cytotoxicity” value was -5.26% (inactive).

Regarding `CCCCC1=NC2(CCCC2)C(=O)N1Cc1ccc(-c2ccccc2-c2nn[nH]n2)cc1`, the “activity change, negative = cytotoxicity” value is 9.57% (inactive).

As for `CC1OC(=O)C(C)OC1=O` (stereo not given), the “activity change, negative = cytotoxicity” value was -2.27% (inactive).

As to `CN(C)CCCN1c2ccccc2Sc2ccccc21`, the Potency was 10.1 µM (active).

For `CC[N+](C)(CC)CCOC(=O)C(O)(c1ccccc1)C1CCCCC1` (stereo not given), the “activity change, negative = cytotoxicity” value is 1.73% (inactive).

On to `C=C1[C@H]2CC[C@@H]3[C@H]2C(C)(C)CCC[C@]13C`, for which the “activity change, negative = cytotoxicity” value was -11.3% (inactive).

With `O=C(O)c1ccco1`, the “activity change, negative = cytotoxicity” value was 6.94% (inactive).

Turning to `CCOc1ccc(N=Nc2ccc(/C=C/c3ccc(N=Nc4ccc(OCC)cc4)cc3S(=O)(=O)O)c(S(=O)(=O)O)c2)cc1`, the “activity change, negative = cytotoxicity” value was -12.9% (inactive).

As to `CN1CCN(C(c2ccccc2)c2ccccc2)CC1`, the “activity change, negative = cytotoxicity” value is -8.27% [at 30.7 µM] (inactive).

Consider `CCN(CC)c1ccc2c(-c3ccccc3C(=O)O)c3ccc(=[N+](CC)CC)cc-3oc2c1`, for which the Potency was 8.63 µM (active).

As to `OC[C@H]1O[C@@H](OCCc2ccc(O)cc2)[C@H](O)[C@@H](O)[C@@H]1O`, the “activity change, negative = cytotoxicity” value was 9.52% (inactive).

`C=C(C)C(=O)OCCOCC`: the “activity change, negative = cytotoxicity” value is 2.14% [at 95.1 µM] (inactive).

Turning to `CC(CC=O)c1ccccc1` (stereo not given), the “activity change, negative = cytotoxicity” value was -6.03% (inactive).

As to `O=C(c1ccc(F)cc1)C1CCN(CCn2c(=S)[nH]c3ccccc3c2=O)CC1`, the Potency was 6.68 µM (active).

For `CC1(c2ccccc2)OC(C(=O)O)=CC1=O` (stereo not given), the “activity change, negative = cytotoxicity” value is 3.04% (inactive).

In the case of `C=CC1CC2C=CC1C2` (stereo not given), the “activity change, negative = cytotoxicity” value was 4.21% (inactive).

In the case of `CN1CCC(=C2c3ccccc3Sc3ccccc32)CC1`, the Potency is 8.41 µM (active).

In the case of `Cc1[nH]c(C)c(Cl)c(=O)c1Cl`, the “activity change, negative = cytotoxicity” value is 0.458% (inactive).

In the case of `CC(=O)[O][Al][O]C(C)=O`, the “activity change, negative = cytotoxicity” value was 5.05% (inactive).

Turning to `c1ccc(-c2ccccn2)nc1`, the Potency is 24.3 µM (active).

For the compound `CCCn1cnc2c1c(=O)n(CCCCC(C)=O)c(=O)n2C`, the “activity change, negative = cytotoxicity” value was 7.68% (inactive).

On to `NC(=O)C(c1ccccc1)(c1ccccc1)[C@@H]1CCN(CCc2ccc3c(c2)CCO3)C1`, for which the Potency is 23.7 µM (active).

Consider `CCn1cc(C(=O)O)c(=O)c2cnc(N3CCNCC3)nc21`, for which the “activity change, negative = cytotoxicity” value was 6.08% [at 30.7 µM] (inactive).

`CN1CCC(N(Cc2cccs2)c2ccccc2)CC1`: the Potency was 10.6 µM (active).

Take `CCO[C@H](Cc1ccc(OCCc2ccc(OS(C)(=O)=O)cc2)cc1)C(=O)O`: the “activity change, negative = cytotoxicity” value was -0.443% (inactive).

For the compound `CCN(CC)CCNc1ccc(CNC=O)c2sc3ccc(OC)cc3c(=O)c12`, the Potency was 0.969 µM (active).

On to `CCCCCCCN`, for which the “activity change, negative = cytotoxicity” value was 5.55% [at 95.1 µM] (inactive).

`O=C(O)c1ccccc1Cl`: the “activity change, negative = cytotoxicity” value is 8.58% (inactive).

For the compound `CCC(Cl)CCC(Cl)C(Cl)CC(Cl)C(Cl)C(Cl)CCl` (stereo not given), the “activity change, negative = cytotoxicity” value was -16.2% (inactive).
